Source: PubChem BioAssay AID1274 (Emory University Molecular Libraries Screening Center, 2008)
In all, about 220,000 compounds went through this assay and about 1,100 (0.5%) were called active. The list comes from a sample in which actives are over-represented; it also holds similar structures and randomly drawn compounds. A number with no mark means an inactive call.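 How the source made its calls: active means inhibition above about 30% (limit read from the data); inactive means the rest.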

The compounds below were run against Neutrophil cytosol factor 1 (Homo sapiens) (UniProt P14598) (assay: p47phox/p22phox peptide binding inhibitors, primary screen, biochemical, uHTS, NADPH oxidase regulatory subunit (AID 1274;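 further: 0% = p47phox with labelled peptide and 100% = labelled peptide alone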)). Conditions: fluorescence polarization, 2 h, at 24.7 µM, hits give high values.
Sequence of Neutrophil cytosol factor 1 (Homo sapiens) (P14598 whole entry, looked up): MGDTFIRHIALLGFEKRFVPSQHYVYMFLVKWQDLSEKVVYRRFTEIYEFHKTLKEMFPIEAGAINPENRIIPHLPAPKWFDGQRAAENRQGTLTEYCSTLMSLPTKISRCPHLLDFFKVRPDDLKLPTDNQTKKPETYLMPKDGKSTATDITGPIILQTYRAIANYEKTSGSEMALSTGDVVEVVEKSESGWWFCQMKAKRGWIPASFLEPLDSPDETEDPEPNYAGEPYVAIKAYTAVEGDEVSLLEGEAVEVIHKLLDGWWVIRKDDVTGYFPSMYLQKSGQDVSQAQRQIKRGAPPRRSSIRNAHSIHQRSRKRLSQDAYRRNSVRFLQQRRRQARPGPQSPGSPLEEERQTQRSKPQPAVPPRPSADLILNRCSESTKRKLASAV

| SMILES | inhibition |
| --- | --- |
| CCOC(=O)c1cnc2[nH]c3ccccc3n2c1=O | 0.2% |
| O=C(NN1C(=O)C2CCCCC2C1=O)c1ccco1 (stereo not drawn) | 8.97% |
| CC1Cc2ccccc2N1C(=O)CSc1nnc(C2CC2)n1C (stereo not drawn) | -12.6% |
| CC(=O)OCc1cc(=O)n(C)c(=O)n1C | 38.7% (active) |
| CN1CCN(CCCCOc2ccccc2-c2ccccc2)CC1 | -0.29% |
| Cc1noc(C)c1-c1nc(CSc2ccc(Cl)cc2)no1 | -18.6% |
| O=C(CCN1C(=O)/C(=C/c2cccs2)SC1=S)NNC(=O)c1cccc(O)c1 | -143% |
| CC(C)(C)NC(=O)/C(=C/c1cccnc1)NC(=O)c1ccco1 | -7.92% |
| CCc1nc2sc(C(=O)O)c(N)c2c2c1CCCC2 | 3.39% |
| C/C=C(\C)C(=O)N1CC2(CC(c3cccc(NC(=O)CCCCC)c3)=NO2)C[C@@H]1C(N)=O (stereo partly drawn) | -4.05% |
| COc1ccc(CN2CCOC2=O)cc1OC | -11.8% |
| COc1ccccc1CC(=O)Nc1ccc(F)cc1F | 6.55% |
| COc1ccc(N2C(=O)CC(SC(C)C)C2=O)cc1 (stereo not drawn) | -5.28% |
| Cc1cccc(N2CC(C)Cn3c2nc2c3c(=O)n(CC(=O)OCc3ccccc3)c(=O)n2C)c1 (stereo not drawn) | -39.9% |
| COc1cccc(-n2c(SCC(=O)c3c[nH]c4ccccc34)nc3ccccc3c2=O)c1 | -14.5% |
| CCn1c(SCc2ccc(C)cc2)nnc1-c1nn(-c2ccccc2)ccc1=O | -13% |
| Cn1c(SCC(=O)Nc2cccc(O)c2)nnc1-c1ccc(S(=O)(=O)N2CCOCC2)cc1 | 36.6% (active) |
| Cc1cc(C)n2nc(SCC(N)=O)nc2n1 | -2.75% |
| CC(=O)c1c(C)[nH]c(C(=O)Nc2cc(S(=O)(=O)N(C)C)ccc2C)c1C | -11.1% |
| Cc1ccc(SCC(=O)c2cc(C)c(OC(=S)N(C)C)c(C)c2)cc1 | -4.09% |
| COc1cc(C2C(C(=O)Nc3ccc(F)cc3)=C(C)Nc3nc(CCCO)nn32)cc(OC)c1OC (stereo not drawn) | 8.1% |
| Oc1c(C=Nc2cccc3nsnc23)ccc2ccccc12 | -51.3% |
| CCOc1cc(/C=C(/C#N)c2ccc(Cl)cc2)cc(Cl)c1OCC(=O)O | -9.24% |
| Nc1nnn(CC(=O)N/N=C/c2ccc(O)cc2)n1 | -6.45% |
| Cc1c(C(=O)N(Cc2ccccc2)Cc2cccnc2)cnn1-c1ccc(F)cc1 | -0.45% |

| SMILES | inhibition |
| --- | --- |
| COc1ccc(C(=O)N(Cc2ccc(N(C)C)cc2)C2CCS(=O)(=O)C2)cc1 (stereo not drawn) | -10.9% |
| O=C(O)CCc1nc2cc(Cl)ccc2n(Cc2ccccc2)c1=O | -13.1% |
| COc1cccc(C(=O)Nc2ccc(N3CCCC3)cc2)c1 | -24.3% |
| O=C(Nn1c(-c2ccc(Cl)cc2)nc2ccccc2c1=O)c1cccnc1Cl | -7.54% |
| CC(C)Oc1ccc(C(=O)Nc2cc(=O)n(C)c(=O)n2C)cc1 | -14% |
| CCCN(c1ccc(C)cc1)c1nc(=O)c2cccnc2s1 | 3.57% |
| COc1ccc(C)cc1NC(=O)c1ccc(-c2ccc(C(C)=O)cc2)o1 | -8.08% |
| C[N+](C)(C)CCNC(=O)c1c(O)c2c([nH]c1=O)CCCC2 | 31.8% (active) |
| O=C(NCCc1c[nH]c2ccccc12)C(=O)NCC1CCCO1 (stereo not drawn) | -9.36% |
| COc1cc(OC)cc(C(=O)OCC(=O)Nc2sccc2C(N)=O)c1 | -13.4% |
| COc1cccc(OCC(=O)NNC(=O)c2cnccn2)c1 | -5.83% |
| O=C(Nc1ccc(S(=O)(=O)N2CCOCC2)cc1)c1ccc2ncsc2c1 | -9.71% |
| CCNc1ccc(C(=O)OCC(=O)N2c3ccccc3NC(=O)C2(C)C)cc1[N+](=O)[O-] | -6.42% |
| O=c1[nH]c(=S)[nH]c2[nH]c(=S)[nH]c12 | 32.1% (active) |
| CC1(OC(=O)CCc2ccccc2)C(=O)C=C2C=C(c3ccc(C#N)cc3)N(CCc3ccccn3)C=C2C1=O (stereo not drawn) | 32.3% (active) |
| CCc1ccc(C2C(C#N)=C(N)N(N(C)C)C3=C2C(=O)CCC3)s1 (stereo not drawn) | -16.9% |
| COc1ccc(CNC(=O)CCC(=O)Nc2nnc(C(C)C)s2)cc1 | -6.23% |
| CCOC(=O)C1CCN(C(=O)c2oc3ccc(S(=O)(=O)N4CCCCCC4)cc3c2C)CC1 | -9.11% |
| COc1ccc(-c2ccnc(SCC(=O)N3CCOCC3)n2)cc1 | -7.88% |
| O=C1CN(C(=O)CN2C(=O)NC3(CCCCC3)C2=O)c2ccccc2N1 | -8.11% |
| CC(C)Oc1ccc(CC(=O)NNC(=S)Nc2ccc(Br)cc2)cc1 | -4.65% |
| Cc1cc(=O)[nH]c(=S)[nH]1 | -3.01% |
| COc1ccc(-c2csc(-c3cccs3)n2)cc1OC | -15.5% |
| OC(CNCC1CCCO1)Cn1c2ccc(Br)cc2c2cc(Br)ccc21 (stereo not drawn) | 64% (active) |
| COCCN(C(=O)C(C)C)c1nnc(-c2ccc(C(C)(C)C)cc2)s1 | -3.33% |

| SMILES | inhibition |
| --- | --- |
| CCOC(=O)C1CCN(c2ncnc3c2c(-c2ccccc2)cn3-c2ccc(C)cc2)CC1 | -0.04% |
| Cc1cccc2cc(CN(Cc3cccs3)C(=S)NCc3ccco3)c(=O)[nH]c12 | -184% |
| C[C@@H]1CC[C@]2(O[C@@H](CCO)C[C@H](O)[C@H]2O)O1 | 5.45% |
| Cc1cccc(NC(=O)CSc2nnc(CCNC(=O)OC(C)(C)C)o2)c1C | -4.83% |
| COc1ccc(Cl)cc1C(=O)NCc1cn(C)nc1C | -8.12% |
| CCCc1c(C(=O)O)cnn1-c1ccc(Cl)cc1 | -1.8% |
| COc1cc(N2CCCC2)c(OC)cc1/C=C(/C#N)c1cccc(Br)c1 | 41.6% (active) |
| CCN(CC)CCCN=Cc1c(O)n(-c2ccc(C)cc2)c(=O)c2ccccc12 | 111% (active) |
| COc1ccc(NC(=O)c2ccccc2CC[N+](=O)[O-])cc1 | -4.4% |
| NC(N)=N/N=C/c1ccc(OCc2ccc(Cl)cc2Cl)cc1 | 103% (active) |
| COc1ccc(/C=C/C(=O)OCC(=O)NCc2cccs2)cc1OC | -9.49% |
| CC1=NN(C(=O)c2ccc(Br)cc2)C(O)(c2ccccc2)C1 (stereo not drawn) | 40.2% (active) |
| CCc1ccc(-c2nn(-c3ccccc3)cc2CSC(=N)N)cc1 | 51% (active) |
| COc1ccc(/C=N/n2nnnc2N)cc1OC | 31.6% (active) |
| CCN(C(=O)COC(=O)/C=C/c1nc2ccccc2s1)C1CCS(=O)(=O)C1 (stereo not drawn) | -4.73% |
| O=C(Nc1ccc(S(=O)(=O)Nc2ncccn2)cc1)c1cncc(Br)c1 | -1.88% |
| O=C(COc1ccc([N+](=O)[O-])cc1Cl)Nn1cnnc1 | -5.37% |
| Cc1nc2c(-c3ccc(F)cc3)c(C)nn2c(C)c1CCC(=O)N1CCN(c2ccccn2)CC1 | -1.7% |
| CC(=O)NCCc1ccc(S(=O)(=O)N(C)C2CCS(=O)(=O)C2)cc1 (stereo not drawn) | 32.2% (active) |
| COc1ccc(NC(=O)COC(=O)c2ccncc2)c(OC)c1 | -5.21% |
| COc1ccccc1P(=O)(c1ccccc1)c1ccccc1NC(C)=O (stereo not drawn) | 7.25% |
| CC(C)CNC(=O)COC(=O)c1ccccc1OCC(=O)Nc1ccc(Br)cc1 | 0.42% |
| O=[N+]([O-])c1ccc2c(c1)C(O)n1nc(-c3ccccc3)nc1S2 (stereo not drawn) | -0.84% |
| CCn1c(CNS(=O)(=O)c2ccc(Cl)cc2)n[nH]c1=S | -6.22% |
| COc1ccc(-c2csc3nc(-c4ccccc4F)oc(=O)c23)cc1OC | 89.6% (active) |

| SMILES | inhibition |
| --- | --- |
| Cc1nc(C)c(-c2csc(NCCc3ccccc3)n2)s1 | -1.49% |
| CC(C)=CCCC1(C)C=Cc2c(ccc3c2[nH]c2cc(O)c(C)cc23)O1 (stereo not drawn) | -11.9% |
| CCOC(=O)c1sc(=S)n(-c2cccc(OC)c2)c1N | -12.7% |
| CC1(C)CC(N2CCN(C(c3ccccc3)c3ccccc3)CC2)=CC(=[N+]2CCCCC2)C1 | 30.8% (active) |
| COc1ccc(N2C(=O)CNC2=S)cc1 | 41.5% (active) |
| CC1=CC(C)(C)NC(=S)N1NC(=O)c1ccccc1Cl | -1.05% |
| O=[N+]([O-])C(=c1ccc2c(c1)N1C3=C(CCCC3)CC3CCCCC31N=2)[N+](=O)[O-] (stereo not drawn) | 32.3% (active) |
| NNc1nc2c(Cl)cccc2s1 | -5.57% |
| CCc1nnc(NC(=O)c2c(O)c3c([nH]c2=O)CCCC3)s1 | -3.43% |
| CN1/C(=C\C(=O)c2oc3ccccc3c2N)C(C)(C)c2ccccc21 | -9.12% |
| Cc1nc2nc(SCC(=O)NCc3ccco3)nn2c(C)c1Cc1ccccc1 | 39.5% (active) |
| CC1=C/C(=N\S(=O)(=O)c2ccccc2)C(C(C)C)=CC1=O | -6.28% |
| CC(C)NC(=S)N1CCN(C(c2ccccc2)c2ccccc2)CC1 | -3.69% |
| Cc1ccc(C)c(-n2ccnc2SCC(N)=O)c1 | -6.63% |
| CC1CC(NC(=O)/C(C#N)=C/c2ccc[nH]2)CC(C)(C)C1 (stereo not drawn) | -2.3% |
| Cn1c(=O)c([N+](=O)[O-])c(Oc2ccccc2)c2ccccc21 | 0.11% |
| Cc1ccc(SCC(=O)NC(=O)NCc2ccco2)c(C)c1 | -8.32% |
| CC/C(O)=N\S(=O)(=O)c1ccc(N=NN(C)C)cc1 | -7.34% |
| Cc1ccc2nc(-c3cccc(Br)c3)cc(C(=O)Nn3cnnc3)c2c1 | -7.35% |
| Cc1ccnc(-n2sc3ccccc3c2=O)n1 | 35% (active) |
| O=C1NC[C@@H](Cc2ccc(O)cc2)N(CCc2cccc(F)c2)C1=O | -6.81% |
| CC(C)Cc1nn2c(=O)cc(O)nc2s1 | -2.97% |
| COc1cc(OC)cc(-c2nc3ccccc3c(=O)n2NC(=O)c2cccnc2Cl)c1 | -17.9% |
